# Measured values as given in PubChem BioAssay (Tox21).
# Values without a mark were called inactive. Unless noted, the call rests on the fitted dose curve; in most records, active means well fitted curve in the direction sought with a large enough effect in the repeat runs; inconclusive means weak or mixed curves; inactive means no such curve, though single readings can be large; an effect the other way counts as inactive or inconclusive. Results filed as inconclusive are left out.
# Target: Thyrotropin-releasing hormone receptor (Homo sapiens) (UniProt P34981)
# Experiment: qHTS assay to identify small molecule agonists of the thyrotropin-releasing hormone receptor (TRHR) signaling pathway (AID 1346891; calls by dose curve)
# Settings: TRHR-HEK293 calcium fluorescence, agonist mode; series mostly up to 57.6 µM; activation: at the top concentration
# How it was run: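 Intracellular calcium rise, read as fluorescence every second for 3 min, served as the agonist signal in dye-loaded HEK293 cells expressing TRHR; each compound ran at 15 concentrations in triplicate.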
# On the % scale 0 is the no-effect control and ±100 the full control effect.
# Thyrotropin-releasing hormone receptor (Homo sapiens), sequence (P34981 whole entry, looked up): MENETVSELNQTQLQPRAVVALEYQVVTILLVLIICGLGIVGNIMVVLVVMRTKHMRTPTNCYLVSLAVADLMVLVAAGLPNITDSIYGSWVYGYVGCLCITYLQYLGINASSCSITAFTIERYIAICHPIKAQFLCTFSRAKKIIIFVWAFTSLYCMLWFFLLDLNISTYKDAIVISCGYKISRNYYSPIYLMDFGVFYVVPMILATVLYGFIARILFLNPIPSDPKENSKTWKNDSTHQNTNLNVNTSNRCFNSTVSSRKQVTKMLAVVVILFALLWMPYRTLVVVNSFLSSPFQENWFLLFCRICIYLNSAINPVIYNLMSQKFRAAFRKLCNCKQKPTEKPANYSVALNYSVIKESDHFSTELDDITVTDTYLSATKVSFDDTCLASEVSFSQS
row,Structure (SMILES),activation
1,CC(=O)O[C@H]1CC[C@@]2(C)C(=CC[C@@H]3[C@@H]2CC[C@]2(C)C(C(C)=O)=CC[C@@H]32)C1,-0.351% [at 26.5 µM]
2,CCCCC(CC)COC(=O)COc1cc(Cl)c(Cl)cc1Cl (stereo not given),-0.459%
3,Clc1cccc(-c2cc(Cl)cc(Cl)c2)c1,3.96%
4,CN(C)CC[C@@H](c1ccc(Cl)cc1)c1ccccn1,-0.0889% [at 26.5 µM]
5,CC/C=C\CCOC(=O)C(C)C,-0.0784%
6,OCCN1CCN(CCO)CC1,0.0202%
7,O=C1N(c2ccccc2)c2ccccc2C1(Cc1ccncc1)Cc1ccncc1,0.156% [at 26.5 µM]
8,COc1ccccc1OCC(O)COC(N)=O (stereo not given),0.0933% [at 26.5 µM]
9,CC(=O)N[C@@H](CC(C)C)C(=O)O,0.235% [at 26.5 µM]
10,C[C@]12CCC(=O)C=C1CC[C@@H]1[C@@H]2CC[C@@]2(C)[C@H]1CC[C@]2(O)C(=O)CO,0.418% [at 26.5 µM]
11,CCCC1CCC(=O)O1 (stereo not given),-0.0867%
12,CC(C)S,-0.0647%
13,COC(=O)C(C)O (stereo not given),-0.0356%
14,CCOc1ccc(OCC)c(Cl)c1,-0.985%
15,Cc1nc(N)nc(N)c1-c1ccc(Cl)c(Cl)c1,2.89% [at 26.5 µM]
16,O=Cc1ccc(F)c(Br)c1,-0.608%

row,Structure (SMILES),activation
1,CCCCNc1cc(C(=O)O)cc(S(N)(=O)=O)c1Oc1ccccc1,-0.453% [at 26.5 µM]
2,CC(C)O,-0.17%
3,CC(C)C(=O)OCC(C)(C)C(O)C(C)C (stereo not given),0.0772%
4,COC(C)CCO (stereo not given),0.0365%
5,OC[C@H]1O[C@@H](O[C@H]2[C@H](O)[C@@H](O)[C@H](O)O[C@@H]2CO)[C@H](O)[C@@H](O)[C@H]1O,-0.135%
6,NC(Cc1ccc(F)cc1)C(=O)O (stereo not given),0.148% [at 5.23 µM]
7,O=C1C=CC(=O)O1,1.74%
8,CCCCNCCCC,0.0795%
9,NNS(=O)(=O)c1ccc(Oc2ccc(S(=O)(=O)NN)cc2)cc1,0.427%
10,CCC(=O)c1ccc2c(c1)N(CCCN(C)C)c1ccccc1S2,0.424% [at 26.5 µM]
11,OCCN(CCO)CCN(CCO)CCO,0.0647%
12,CC1=C2[C@H](/C=C(\C)C(=O)O)CC[C@@H](C)[C@H]2CC1,-0.0245%
13,O=C(O)CN(CCN(CC(=O)O)CC(=O)O)CCN(CC(=O)O)CC(=O)O,-0.051% [at 11.8 µM]
14,COC(=O)/C=C(/C)N,-0.253% [at 26.5 µM]
15,Cc1nc(-c2ccccn2)ncc1C(=O)Nn1cc(C)c2cc(F)ccc21,-0.263%

# System: not listed separately
# Experiment: Human pregnane X receptor (PXR) small molecule agonists, qHTS cell viability counter screen (AID 1346977); further: nearly all actives have a fitted effect of over 50% in size
# Settings: PXR-Luc HepG2 viability, CellTiter-Fluor, 24 h; series mostly up to 92.4 µM; activity change, negative = cytotoxicity: at the top concentration
# How it was run: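 PXR-Luc HepG2, 2,000 cells/well, 5% charcoal-stripped FBS; 5hr settle; cpd 24hr, 37C/5% CO2; CellTiter-Fluor at 23hr, read 1hr later (fluorescence).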
row,Structure (SMILES),"activity change, negative = cytotoxicity"
1,CC(=O)O[C@H]1CC[C@@]2(C)C(=CC[C@@H]3[C@@H]2CC[C@]2(C)C(C(C)=O)=CC[C@@H]32)C1,10.1% [at 42.5 µM]
2,Clc1cccc(-c2cc(Cl)cc(Cl)c2)c1,2.29%
3,CCCCCCCCCCCCOCCOS(=O)(=O)O,-13.8%
4,CC/C=C\CCOC(=O)C(C)C,-4.79%
5,OCCN1CCN(CCO)CC1,-1.44%
6,O=C1N(c2ccccc2)c2ccccc2C1(Cc1ccncc1)Cc1ccncc1,8.94% [at 42.5 µM]
7,CCCC1CCC(=O)O1 (stereo not given),-0.753%
8,CCOc1ccc(OCC)c(Cl)c1,2.73%
9,Cc1cc2nc(N)sc2cc1C,7.43%
10,O=Cc1ccc(F)c(Br)c1,1.41%
11,NCCC(O)(P(=O)(O)O)P(=O)(O)O,10.6% [at 42.5 µM]
12,CC(C)O,-0.12%
13,CC(C)C(=O)OCC(C)(C)C(O)C(C)C (stereo not given),1.11%
14,O=C(Cl)c1cccc([N+](=O)[O-])c1,2.34%
15,O=C1C=CC(=O)O1,14.1%
16,CCCCNCCCC,13.8%
17,OCCN(CCO)CCN(CCO)CCO,13%
18,CC1=C2[C@H](/C=C(\C)C(=O)O)CC[C@@H](C)[C@H]2CC1,-27.2%
19,CCN(CC)C(=O)N(CC)CC,13%
20,Cc1nc(-c2ccccn2)ncc1C(=O)Nn1cc(C)c2cc(F)ccc21,-27.2%

# System: not listed separately
# Experiment: Caspase-3/7 induction in HepG2 cells by small molecules, qHTS assay (AID 1346978); further: nearly all actives have a fitted effect of over 15% in size
# Settings: HepG2 caspase-3/7 activation, Caspase-Glo luminescence, 17 h; series mostly up to 92.4 µM; caspase activation: at the top concentration
# How it was run: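 Wild-type HepG2 cells (2,000/well) were settled 5 h at 37 C, 5% CO2, then exposed to compounds in DMSO for 17 h. Caspase-3/7 activity was read by luminescence 30 min after adding Caspase-Glo 3/7 reagent at room temperature.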
row,Structure (SMILES),caspase activation
1,CC(=O)O[C@H]1CC[C@@]2(C)C(=CC[C@@H]3[C@@H]2CC[C@]2(C)C(C(C)=O)=CC[C@@H]32)C1,-0.0259% [at 42.5 µM]
2,CCCCC(CC)COC(=O)COc1cc(Cl)c(Cl)cc1Cl (stereo not given),-0.0842%
3,Clc1cccc(-c2cc(Cl)cc(Cl)c2)c1,6.15%
4,CCCCCCCCCCCCOCCOS(=O)(=O)O,0.31%
5,CN(C)CC[C@@H](c1ccc(Cl)cc1)c1ccccn1,-0.828% [at 42.5 µM]
6,CC/C=C\CCOC(=O)C(C)C,-0.154%
7,OCCN1CCN(CCO)CC1,0.361%
8,O=C1N(c2ccccc2)c2ccccc2C1(Cc1ccncc1)Cc1ccncc1,0.0776% [at 42.5 µM]
9,COc1ccccc1OCC(O)COC(N)=O (stereo not given),0.0158% [at 42.5 µM]
10,CC(=O)N[C@@H](CC(C)C)C(=O)O,-0.982% [at 42.5 µM]
11,C[C@]12CCC(=O)C=C1CC[C@@H]1[C@@H]2CC[C@@]2(C)[C@H]1CC[C@]2(O)C(=O)CO,-1.34% [at 42.5 µM]
12,CCCC1CCC(=O)O1 (stereo not given),0.112%
13,CC(C)S,0.336%
14,COC(=O)C(C)O (stereo not given),0.0225%
15,CCOc1ccc(OCC)c(Cl)c1,2.37%
16,Cc1nc(N)nc(N)c1-c1ccc(Cl)c(Cl)c1,-2.84% [at 42.5 µM]
17,c1ccc(CN(CC2=NCCN2)c2ccccc2)cc1,1.9% [at 42.5 µM]
18,Cc1cc2nc(N)sc2cc1C,-15.1%
19,O=Cc1ccc(F)c(Br)c1,0.191%
20,CCCCNc1cc(C(=O)O)cc(S(N)(=O)=O)c1Oc1ccccc1,-0.265% [at 42.5 µM]

row,Structure (SMILES),caspase activation
1,NCCC(O)(P(=O)(O)O)P(=O)(O)O,-0.843% [at 42.5 µM]
2,CC(C)O,0.378%
3,CC(C)C[C@H](NC(=O)OCC1c2ccccc2-c2ccccc21)C(=O)O,0.477%
4,C1CSCCS1,1.06%
5,CC(C)C(=O)OCC(C)(C)C(O)C(C)C (stereo not given),0.793%
6,COC(C)CCO (stereo not given),0.286%
7,O=C(Cl)c1cccc([N+](=O)[O-])c1,-0.63%
8,OC[C@H]1O[C@@H](O[C@H]2[C@H](O)[C@@H](O)[C@H](O)O[C@@H]2CO)[C@H](O)[C@@H](O)[C@H]1O,1.15%
9,NC(Cc1ccc(F)cc1)C(=O)O (stereo not given),0.163% [at 8.39 µM]
10,O=C1C=CC(=O)O1,0.531%
11,CCCCNCCCC,-0.596%
12,NNS(=O)(=O)c1ccc(Oc2ccc(S(=O)(=O)NN)cc2)cc1,0.488%
13,CCC(=O)c1ccc2c(c1)N(CCCN(C)C)c1ccccc1S2,3.93% [at 42.5 µM]
14,OCCN(CCO)CCN(CCO)CCO,1.29%
15,CC1=C2[C@H](/C=C(\C)C(=O)O)CC[C@@H](C)[C@H]2CC1,0.349%
16,O=C(O)CN(CCN(CC(=O)O)CC(=O)O)CCN(CC(=O)O)CC(=O)O,0.916% [at 19 µM]
17,CCN(CC)C(=O)N(CC)CC,-0.428%
18,COC(=O)/C=C(/C)N,-0.15% [at 42.5 µM]
19,Cc1nc(-c2ccccn2)ncc1C(=O)Nn1cc(C)c2cc(F)ccc21,-0.0526%
